“And” between values parts separate entries of the source, which are not always exact repeats. Equal entries are not always repeated. Out of some 5,500 compounds screened, about 2,000 (36%) were called active. Not shown: some 18% with an inconclusive outcome. No stated cut-off is given here; in the data, active means normalized growth mostly below about 0.91 (no sharp cut-off); inconclusive means no clear call, values can overlap the other calls; inactive means mostly above about 0.92. This is one part of the list.
Assay: chemical genetic growth profiling, strain panel (AID 1159580);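 further: tested at 20 µM; growth read once vehicle control cultures reached saturation at 30 °C; 1 = growth at the plate median or of vehicle wells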
Settings: S. cerevisiae deletion strains, growth OD

Measured: normalized growth

COC(=O)c1c(C)c2c(c(C)c1O)OC(=O)c1c(C)c(Cl)c(O)c(Cl)c1O2
active: locus YDR162C, strain NBP2, stronger effect = lower value 0.734 | locus YDR392W, strain spt3, stronger effect = lower value 0.617 | locus YGR229C, strain SMI1, stronger effect = lower value 0.462 | locus YHR142W, strain chs7, stronger effect = lower value 0.849 | locus YJR043C, strain POL32, stronger effect = lower value 0.853 | locus YLR262C, strain YPT6 (second series), stronger effect = lower value 0.855 | locus YLR342W, strain FKS1 (second series), stronger effect = lower value 0.751 | locus YLR418C, strain cdc73, stronger effect = lower value 0.83 | locus YMR307W, strain GAS1, stronger effect = lower value 0.545 | locus YOR270C, strain vph1, stronger effect = lower value 0.715
inactive: locus YAL021C, strain ccr4, stronger effect = lower value 0.943 | locus YAL026C, strain drs2, stronger effect = lower value 0.951 | locus YAL030W, strain snc1, stronger effect = lower value 0.969 | locus YBL061C, strain skt5, stronger effect = lower value 0.968 | locus YBR009C, strain hhf1, stronger effect = lower value 0.935 | locus YBR021W, strain FUR4, stronger effect = lower value 0.962 | locus YBR023C, strain chs3, stronger effect = lower value 0.959 | locus YBR171W, strain sec66, stronger effect = lower value 0.975 | locus YBR229C, strain ROT2, stronger effect = lower value 0.985 | locus YBR231C, strain swc5, stronger effect = lower value 0.976 | locus YBR279W, strain paf1, stronger effect = lower value 0.944 | locus YCL011C, strain gbp2, stronger effect = lower value 0.96 | locus YCL016C, strain dcc1, stronger effect = lower value 0.967 | locus YCL029C, strain bik1, stronger effect = lower value 1.03 | locus YCL069W, strain vba3, stronger effect = lower value 0.944 | locus YCR088W, strain abp1, stronger effect = lower value 0.96 | locus YDL005C, strain med2, stronger effect = lower value 0.947 | locus YDL035C, strain GPR1, stronger effect = lower value 0.894 | locus YDL040C, strain nat1, stronger effect = lower value 0.943 | locus YDL074C, strain BRE1, stronger effect = lower value 0.926 | locus YDL101C, strain DUN1, stronger effect = lower value 0.98 | locus YDL134C, strain PPH21, stronger effect = lower value 0.941 | locus YDL185W, strain tfp1, stronger effect = lower value 0.995 | locus YDL192W, strain arf1, stronger effect = lower value 0.922 | locus YDR001C, strain nth1, stronger effect = lower value 0.969 | locus YDR069C, strain doa4, stronger effect = lower value 0.967 | locus YDR101C, strain arx1, stronger effect = lower value 1 | locus YDR137W, strain rgp1, stronger effect = lower value 0.87 | locus YDR159W, strain sac3, stronger effect = lower value 0.902 | locus YDR195W, strain ref2 1.03 | locus YDR297W, strain sur2, stronger effect = lower value 0.944 | locus YDR318W, strain mcm21, stronger effect = lower value 0.975 | locus YDR334W, strain swr1, stronger effect = lower value 0.939 | locus YDR335W, strain msn5, stronger effect = lower value 0.939 | locus YDR388W, stronger effect = lower value 0.984 | locus YDR502C, strain sam2, stronger effect = lower value 0.96 | locus YEL003W, strain gim4, stronger effect = lower value 0.969 | locus YEL037C, strain rad23, stronger effect = lower value 0.957 | locus YEL061C, strain CIN8 (second series), stronger effect = lower value 0.961 | locus YEL061C, strain CIN8, stronger effect = lower value 0.986 | locus YER015W, strain faa2, stronger effect = lower value 0.977 | locus YER016W, strain bim1, stronger effect = lower value 0.96 | locus YER110C, stronger effect = lower value 1.03 | locus YER111C, strain swi4, stronger effect = lower value 0.979 | locus YER155C, strain BEM2 (second series), stronger effect = lower value 0.97 | locus YER155C, strain BEM2, stronger effect = lower value 1.01 | locus YER167W, strain BCK2, stronger effect = lower value 0.937 | locus YFR010W, strain ubp6, stronger effect = lower value 0.952 | locus YGL078C, strain dbp3, stronger effect = lower value 0.991 | locus YGL086W, strain mad1, stronger effect = lower value 0.962 | locus YGL167C, strain pmr1, stronger effect = lower value 0.95 | locus YGL173C, strain kem1, stronger effect = lower value 0.966 | locus YGL227W, strain vid30, stronger effect = lower value 0.969 | locus YGL240W, strain doc1, stronger effect = lower value 0.93 | locus YGL248W, strain PDE1, stronger effect = lower value 0.983 | locus YGL253W, strain hxk2, stronger effect = lower value 0.952 | locus YGR135W, strain pre9, stronger effect = lower value 0.964 | locus YGR252W, strain gcn5, stronger effect = lower value 0.927 | locus YHR013C, strain ard1, stronger effect = lower value 0.946 | locus YHR027C, strain rpn1, stronger effect = lower value 0.957 | locus YHR030C, strain SLT2, stronger effect = lower value 0.992 and 0.949 | locus YHR079C, strain IRE1 (second series), stronger effect = lower value 1.03 | locus YHR079C, strain IRE1, stronger effect = lower value 0.94 | locus YHR094C, strain hxt1, stronger effect = lower value 1.03 | locus YHR129C, strain ARP1, stronger effect = lower value 0.973 | locus YHR200W, strain rpn10, stronger effect = lower value 0.993 | locus YIL066C, strain RNR3, stronger effect = lower value 0.892 | locus YIL073C, strain SPO22, stronger effect = lower value 0.976 | locus YIL125W, strain kgd1, stronger effect = lower value 1.01 | locus YIR030C, strain dcg1, stronger effect = lower value 1.02 | locus YJL092W, strain hpr5, stronger effect = lower value 0.979 | locus YJL095W, strain BCK1 (second series), stronger effect = lower value 0.955 | locus YJL095W, strain BCK1, stronger effect = lower value 0.84 and 0.969 | locus YJL115W, strain asf1, stronger effect = lower value 0.956 | locus YJL129C, strain trk1, stronger effect = lower value 0.9 | locus YJL134W, strain LCB3, stronger effect = lower value 1 | locus YJL154C, strain vps35, stronger effect = lower value 0.967 | locus YJL164C, strain tpk1, stronger effect = lower value 0.926 | locus YJL166W, strain qcr8, stronger effect = lower value 0.94 | locus YJL168C, strain set2, stronger effect = lower value 0.997 | locus YJL187C, strain SWE1 (second series), stronger effect = lower value 0.966 | locus YJR066W, strain TOR1, stronger effect = lower value 0.878 | locus YKL009W, strain mrt4, stronger effect = lower value 1.01 | locus YKL068W, stronger effect = lower value 1 | locus YKL085W, strain MDH1 (second series), stronger effect = lower value 1.01 | locus YKL085W, strain MDH1, stronger effect = lower value 1.01 | locus YKL160W, strain elf1, stronger effect = lower value 0.956 | locus YKL190W, strain CNB1, stronger effect = lower value 0.957 | locus YKR001C, strain vps1, stronger effect = lower value 0.937 | locus YKR026C, strain gcn3, stronger effect = lower value 0.97 | locus YKR091W, strain srl3, stronger effect = lower value 0.967 | locus YLL001W, strain dnm1, stronger effect = lower value 0.959 | locus YLL026W, stronger effect = lower value 0.975 | locus YLL041C, strain sdh2, stronger effect = lower value 0.964 | locus YLR027C, strain aat2, stronger effect = lower value 0.984 | locus YLR039C, strain RIC1, stronger effect = lower value 0.928 | locus YLR058C, strain SHM2, stronger effect = lower value 0.985 | locus YLR102C, strain apc9, stronger effect = lower value 1.01 | locus YLR113W, strain HOG1, stronger effect = lower value 1.04 | locus YLR221C, strain rsa3, stronger effect = lower value 0.958 | locus YLR258W, strain gsy2, stronger effect = lower value 0.937 | locus YLR262C, strain YPT6, stronger effect = lower value 0.865 | locus YLR268W, strain sec22, stronger effect = lower value 1 | locus YLR320W, strain mms22, stronger effect = lower value 0.932 | locus YLR330W, strain CHS5, stronger effect = lower value 0.987 | locus YLR342W, strain FKS1, stronger effect = lower value 0.971 | locus YLR357W, strain rsc2, stronger effect = lower value 0.922 | locus YLR370C, strain arc18, stronger effect = lower value 0.958 | locus YLR371W, strain rom2, stronger effect = lower value 1.03 | locus YLR384C, strain iki3, stronger effect = lower value 0.983 | locus YML016C, strain PPZ1, stronger effect = lower value 1.01 | locus YML032C, strain rad52, stronger effect = lower value 0.959 | locus YML120C, strain ndi1, stronger effect = lower value 0.957 | locus YML124C, strain tub3, stronger effect = lower value 1.02 | locus YMR058W, strain fet3, stronger effect = lower value 0.95 | locus YMR078C, strain ctf18, stronger effect = lower value 1.01 | locus YMR125W, strain sto1, stronger effect = lower value 0.986 | locus YMR129W, stronger effect = lower value 0.974 | locus YMR205C, strain PFK2, stronger effect = lower value 0.879 | locus YMR223W, strain ubp8, stronger effect = lower value 0.949 | locus YMR231W, strain pep5, stronger effect = lower value 0.954 | locus YNL067W, strain RPL9B, stronger effect = lower value 0.996 | locus YNL071W, strain lat1, stronger effect = lower value 0.932 | locus YNL183C, strain NPR1, stronger effect = lower value 0.931 | locus YNL209W, strain ssb2, stronger effect = lower value 0.991 | locus YNL233W, strain BNI4, stronger effect = lower value 0.916 | locus YNL248C, strain rpa49, stronger effect = lower value 0.954 | locus YNL250W, strain rad50, stronger effect = lower value 1.02 | locus YNL271C, strain bni1, stronger effect = lower value 1 | locus YNL298W, strain CLA4, stronger effect = lower value 1.01 | locus YNL307C, strain MCK1, stronger effect = lower value 0.978 | locus YNL322C, strain KRE1 (second series), stronger effect = lower value 0.976 | locus YNR049C, strain mso1, stronger effect = lower value 0.955 | locus YNR052C, strain pop2, stronger effect = lower value 0.967 | locus YOL012C, strain htz1 1.87 | locus YOL147C, strain pex11, stronger effect = lower value 1 | locus YOR001W, strain rrp6, stronger effect = lower value 0.945 | locus YOR061W, strain CKA2, stronger effect = lower value 0.99 | locus YOR069W, strain VPS5, stronger effect = lower value 1.01 | locus YOR070C, strain gyp1, stronger effect = lower value 0.98 | locus YOR080W, strain dia2, stronger effect = lower value 0.965 | locus YOR083W, strain WHI5, stronger effect = lower value 0.932 | locus YOR106W, strain vam3, stronger effect = lower value 0.877 | locus YOR136W, strain idh2, stronger effect = lower value 0.997 | locus YOR144C, strain elg1, stronger effect = lower value 1.02 | locus YOR184W, strain ser1, stronger effect = lower value 0.874 | locus YOR231W, strain MKK1, stronger effect = lower value 0.972 | locus YOR265W, strain rbl2, stronger effect = lower value 0.962 | locus YOR290C, strain snf2, stronger effect = lower value 0.92 | locus YOR316C, strain cot1, stronger effect = lower value 1 | locus YPL051W, strain arl3, stronger effect = lower value 0.925 | locus YPL078C, strain atp4, stronger effect = lower value 0.964 | locus YPL106C, strain sse1, stronger effect = lower value 0.903 | locus YPL240C, strain hsp82, stronger effect = lower value 0.96 | locus YPL256C, strain CLN2, stronger effect = lower value 0.954 | locus YPR119W, strain clb2, stronger effect = lower value 1 | locus YPR141C, strain kar3, stronger effect = lower value 0.995 | locus YPR163C, strain tif3, stronger effect = lower value 1.02 | locus YPR167C, strain met16, stronger effect = lower value 0.982 | strain wtn01, stronger effect = lower value 1
